POLI inh – DNA polymerase iota (human) inhibition; AID 588590; Pol iota fluorescent replication assay, 10 min; Q9UNA4; hit rate 1% among 390,000; Potency, µM (top dose mostly 115 µM), most hits filed as inhibitors
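Pol iota at 10 nM preincubated 15 min with compounds at room temperature; reaction started with fluorescent substrate, 50 nM final. Fluorescence read kinetically at 0 and 10 min; buffer-only wells as negative control.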
PI5P4Ka inh – PI5P4K alpha (human) kinase inhibition; P48426; AID 652105; PI5P4Kalpha enzyme, ADP-Glo luminescence, 60 min; hits give low values; hit rate 1.2% among 330,000; max response, %; active = max response of -50% or lower; inconclusive = between -30% and -50%; inactive = -30% or higher; also: value at the top dose of about 77 µM
Target sequence (P48426 whole entry, looked up): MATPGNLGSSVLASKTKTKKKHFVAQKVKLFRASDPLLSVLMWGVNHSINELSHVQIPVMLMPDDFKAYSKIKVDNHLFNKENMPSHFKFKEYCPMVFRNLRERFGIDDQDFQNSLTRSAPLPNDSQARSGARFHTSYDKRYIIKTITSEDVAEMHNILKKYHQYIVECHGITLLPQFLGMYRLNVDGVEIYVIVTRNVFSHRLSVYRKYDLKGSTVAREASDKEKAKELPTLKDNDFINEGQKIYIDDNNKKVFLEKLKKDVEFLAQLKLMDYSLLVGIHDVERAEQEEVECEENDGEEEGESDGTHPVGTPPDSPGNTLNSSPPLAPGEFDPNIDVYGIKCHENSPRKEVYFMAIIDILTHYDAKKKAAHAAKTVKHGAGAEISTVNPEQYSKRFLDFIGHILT
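ADP-Glo luminescence end-point after a 60 min room-temperature kinase reaction. PI5P4Kalpha and substrate in HEPES pH 7.4 buffer with EGTA, 0.1% CHAPS and 5% DMSO; ATP at 5 microM final.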
Pol eta inh – DNA polymerase eta (human) inhibition; AID 588591; recombinant Pol eta, fluorescent DNA replication assay; hit rate 1.2% among 390,000; Potency, µM (doses to about 114 µM), actives largely listed as inhibitors
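Fluorescent replication assay: 50 nM final substrate added after a 15 min room-temperature compound preincubation with 10 nM enzyme. Signal taken at 0 min and again at 10 min.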
Pol kappa inh – DNA polymerase kappa (human) inhibition; Q9UBT6; purified Pol kappa, fluorescent DNA synthesis assay, 10 min; Potency, µM (titrated, usually from 107 µM), hits mostly inhibitors; hit rate 0.53% among 400,000
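Kinetic fluorescence screen: compound preincubated 15 min RT with 10 nM enzyme; 50 nM substrate (final) initiates; reads at 0/10 min.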
Pol beta inh – inhibitors of human DNA polymerase beta | P06746 | Pol beta primer extension/strand displacement, fluorescence kinetic | Potency, µM (top dose mostly 114 µM), most hits filed as inhibitors | hit rate 1.3% among 340,000 | AID 485314
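Pol beta (10 nM) was preincubated with compound for 15 min at room temperature. The reaction was then started with 50 nM substrate and read immediately and after a further 10 min at room temperature.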
12-LOX inh – blocks human arachidonate 12S-lipoxygenase; Potency, µM (highest dose often 108 µM), most hits filed as inhibitors; purified 12hLO, xylenol orange hydroperoxide absorbance; hit rate 1.1% among 580,000; AID 1671190
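Hydroperoxide product was detected by ferrous iron/xylenol orange as the 573 to 405 nm absorbance ratio. Arachidonic acid at 40 uM (final) was turned over for 30 min at room temperature by 150 nM human 12hLO, pH 7.0 Hepes buffer, after 15 min compound preincubation.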
A number is an active result; - = inactive; ? = inconclusive; . = no result given. Hits are enriched below; roughly 2.9% of the tested compounds scored in any of these assays. Unless noted, calls follow the shape of the dose curve; as a rule, active = well fitted inhibition curve with a large enough effect; inconclusive = small, poorly fitted or top-dose-only effect, or another doubt; inactive = no such curve, though single readings can be large or run the other way.

SMILES	POLI inh	PI5P4Ka inh	Pol eta inh	Pol kappa inh	Pol beta inh	12-LOX inh
C=CCn1c(SCC(=O)c2ccccc2)nnc1-c1cc2ccccc2o1	-	-	-	-	?	-
CC(=O)Nc1cccc(-c2nc3ccc(NC(C)=O)cc3[nH]2)c1	?	-	?	?	45µM	-
S=c1[nH]nc(NCCCN2CCOCC2)s1	-	-69	-	-	-	?
O=C(NC1CCCCCCC1)c1nnn2c1COC(c1ccc(F)cc1)C2 (configuration not stated)	.	.	.	.	.	-
COc1cc(C)ccc1OCCOCCOc1ccccc1Br	-	-	?	-	-	-
Cc1ccc(S(=O)(=O)Nc2ccc(Br)cc2C(NCC(=O)O)c2ccccc2)cc1 (configuration not stated)	-	-	-	-	-	-
O=c1[nH]c(=O)c2[nH]c(=S)n(-c3ccccc3)c2[nH]1	-	-56	-	-	.	?
Cc1ccc(NC(=O)COC(=O)/C=C/c2ccc(Br)o2)cc1S(=O)(=O)N(C)C	45µM	-	-	?	-	-
COc1ccc(C(=O)COC(=O)CCc2ccc(-c3ccccc3)o2)cc1	.	.	.	.	.	7.94µM
Cc1c(NC(=O)c2ccc(C(=O)Nc3c(C)n(C)n(-c4ccccc4)c3=O)cc2)c(=O)n(-c2ccccc2)n1C	-	-	-	-	-	-
CN1CCc2cc(NC(=O)Nc3cccnc3)ccc21	?	.	-	-	-	.
COc1ccccc1CCNC(C)CCc1ccc(O)cc1 (configuration not stated)	-	-	-	-	-	-
C=CCNc1nc(-c2c(C(=O)OC)c(C)n(C(C)C)c2C)cs1	.	.	.	.	.	-
O=C(NCC(=O)N1CCc2ccccc21)NCc1ccccc1	.	.	.	.	.	-
COc1ccc(CNC(=O)CSc2nc(-c3ccccc3)cc(-c3cccs3)c2C#N)cc1	-	-	-	-	-	-
C[C@H]1CN([C@@H](C)CO)C(=O)c2cc(C#CCC3CCCC3)cnc2O[C@@H]1CN(C)C(=O)CC1CC1	.	-	-	.	.	44.7µM
CN1C(=O)C(n2ccc3ccccc32)c2cc(Cl)ccc21 (configuration not stated)	.	.	.	.	.	-
CCN(CC)C(=O)c1cccc(NC(=O)CCc2nc3sc4c(c3c(=O)[nH]2)CCCC4)c1	?	-	-	-	.	-
Cc1ccc(-c2cc(C(=O)Nc3ccc(F)cc3)c3ccccc3n2)o1	.	.	.	.	.	3.2µM
COc1ccc(-c2nc(-c3nnn4c3COC(c3ccc(C)cc3)C4)no2)c(OC)c1 (configuration not stated)	.	.	.	.	.	-
CCOc1ccc(OCc2cccc(C(=O)OCC3CCCO3)c2)cc1 (configuration not stated)	.	.	.	.	.	-
O=S(=O)(CCN1CCN(c2ccccc2)CC1)c1ccccc1	.	.	.	.	.	-
O=C(Cn1nnc(-c2ccsc2)n1)N1CCC(c2nc3ccccc3s2)CC1	.	.	.	.	.	-
CC1CCN(S(=O)(=O)c2ccc(NC(=S)NC(=O)c3ccc(Cl)cc3)cc2)CC1	-	-	-	-	-	14µM
CCOc1cc(/C=C2/SC(=S)N(CC3CCCO3)C2=O)ccc1O (configuration not stated)	28µM	-	-	-	?	-
SMILES	POLI inh	PI5P4Ka inh	Pol eta inh	Pol kappa inh	Pol beta inh	12-LOX inh
COc1ccc2c(COC(=O)c3n[nH]c4ccccc34)cc(=O)oc2c1	?	-	?	-	?	-
CCn1nccc1C(=O)N1CCC2(CC1)c1[nH]c3ccc(OC)cc3c1CCN2C	.	.	.	.	.	-
O=C1Cc2c(-c3ccccc3)n[nH]c2CN1CC1CCOCC1	.	.	.	.	.	-
CCOC(=O)CSc1nc2c(sc(=S)n2-c2ccccc2OC)c(=O)n1-c1ccccc1OC	-	-	-	-	-	-
COc1cc2c(cc1OC)CN(Cc1nc3ccsc3c(=O)[nH]1)CC2	?	-	18µM	?	?	?
CCC(C(=O)N1CCC(c2n[nH]c(=O)n2Cc2ccc(OC)cc2)CC1)c1ccccc1 (configuration not stated)	.	.	.	.	.	35µM
CN1C(=O)/C(=C/c2ccc(-c3ccccc3[N+](=O)[O-])o2)SC1=Nc1ccc(Cl)c(C(=O)O)c1	?	-60	20µM	?	14µM	?
O=C(O)CSc1nc(-c2ccccc2)nc2c1oc1ccccc12	-	-	-	-	-	-
Cc1nn(-c2ccc(F)cc2)c2nc(C3CC3)c(Cl)c(C(=O)O)c12	.	.	.	.	.	-
O=C(CSc1ccccc1)N1CCN(S(=O)(=O)c2ccccc2F)CC1	50µM	?	?	-	45µM	-
Cc1ccc(C2=NC3(CCN(C(=O)COc4cccc(C)c4)CC3)ON2)cc1	.	.	.	.	.	89µM
O=[N+]([O-])c1cc2c(c3cccnc13)COCO2	39.8µM	-56.2	10µM	-	.	-

Screens from PubChem.
